53 compounds from ChEMBL document CHEMBL4513216, “Probing the Open Global Health Chemical Diversity Library for Multistage-Active Starting Points for Next-Generation Antimalarials” (ACS Infect Dis, 2020) can be followed below.

SMILES strings stand for the structures. The whole screen tested about 69,000 compounds, of which about 8,600 (12%) showed an effect of 50% or more. Many of the other results were omitted from the sample, so strong results are more common in it than they were.

The test system of this assay is Plasmodium berghei. Kind of assay: Screen against P. berghei liver stage (PbLuc), transformed with Luciferase, at 10uM. The format is functional, HepG2. The conditions noted are these: tested at 10 uM.
`CN(Cc1ccsc1)C(=O)c1nc(N2CCCCC2)ncc1Cl`: the INHIBITION is listed as 26.7%. The figure for `CC(=O)NCC1CCN(c2cc(C(C)C)nc3ccnn23)CC1` is 59.4%; for `COCC(=O)NCC1(COc2cnccn2)C[C@@H](O)[C@@H](O)C1` (stereo partly drawn) it is 7.31%.

Turning to `Cc1ccc(C(=O)N(CC2CCCO2)c2ccncc2)o1` (stereo not drawn), the INHIBITION is 24.1%. The figure for `CCc1nnc2n1CCN(C(C(=O)N(CC)CC)c1ccccc1)C2` (stereo not drawn) is 19.4%; for `CC(=O)N1CCC2(CCN(C(=O)c3ccc(F)c(C(F)(F)F)c3)C2)C1` (stereo not drawn) it is 17.1%; for `Clc1ccc(COCC2CCN(Cc3ccccn3)CC2)cc1` it is 62.3%. The same measure for `Cc1csc2ncc(-c3ccnc(N4CCCC4)n3)c(=O)n12`: -71.6%; for `CCC(C)Sc1nncn1-c1ccc(OC)nc1` (stereo not drawn): -30.5%; for `Cc1cccn2cc(CN3CCC(N4CCN(C)C4=O)CC3)nc12`: -1.85%.

On to `O=C(c1cnccn1)N1C[C@@H](OCc2cccnc2)[C@H]2OCCC[C@H]21`, for which the INHIBITION is on record as 14.6%. The figure for `Cc1ccc(Nc2nccc(C3CN(CC(N)=O)C3)n2)nc1` is 46.6%; for `C=C(C)CN1CCC(NC(=O)NCCc2ccccc2OC)CC1` it is 94.1%; for `COCC1CC2(CCN(Cc3cnn(C)c3)CC2)CN1c1ncccn1` (stereo not drawn) it is 18.5%.

Turning to `O=S(=O)(Nc1ccc(Oc2ccc3c(c2)OCO3)cc1)N1CCCCC1`, the INHIBITION was determined as 52.7%. Take `Cc1nc(CCN)cc(N2CCCN(C(=O)c3ccco3)CC2)n1`: the INHIBITION came out at 50.3%.

Consider `COCC1Cn2nnc(-c3cnn(C)c3)c2CN1Cc1ccc(C)s1` (stereo not drawn), for which the INHIBITION is reported as 11.8%. The same measure for `CCOC1COC2(CCN(CC3CC3)CC2)C1` (stereo not drawn): 26.7%; for `COC(=O)CCCC(=O)N1CCCCC1c1ccc(F)cc1` (stereo not drawn): 34.1%; for `Cc1cc(N(Cc2cccs2)C2CC2)n2nc(C(F)(F)F)nc2n1`: 26.6%. The same measure for `Cc1c(I)cccc1C(=O)NCC1(CO)CC1`: -4.86%; for `CC(NC(=O)OC(C)(C)C)c1nnc(S(=O)(=O)Cc2ccccc2Cl)o1` (stereo not drawn): 21.5%; for `CCS(=O)(=O)N1CCC2(CC1)CN(c1cccnc1)C(=O)CO2`: 45.7%. For the compound `CS(=O)(=O)N1CCC(NCC2(N3CCOCC3)CCCCC2)CC1`, the INHIBITION was determined as 49%. The figure for `C[C@@H]1CN(CC(C)(C)N2CCCCC2)CC[C@@]1(O)C1CC1` is 71.3%. As to `CCc1nccn1C1CCCN(C(=O)c2csc(C3CC3)n2)C1` (stereo not drawn), the INHIBITION is reported as -4.16%. The figure for `CC(C)Oc1ccccc1C1CC(=O)Nc2c1cnn2C` (stereo not drawn) is -31.6%; for `Cc1cccc(COc2ccc(NC(=O)C(C)NC(N)=O)c(C)c2)c1` (stereo not drawn) it is 61.3%; for `C1CCCN(C2CCCN(Cc3noc(C4CC4)n3)C2)CC1` (stereo not drawn) it is -79.7%. The same measure for `CC(NC(=O)NCCC(=O)OC(C)(C)C)c1nncn1C` (stereo not drawn): 25.4%. As to `O=C(c1ccncc1)N1C[C@@H]2CCN(c3cccnc3)C[C@@H]2C1`, the INHIBITION is given as 47.4%.

As to `Cc1cccc(CC(=O)NS(=O)(=O)c2ccc(F)c(F)c2)c1`, the INHIBITION is listed as 23.5%. The same measure for `CC(NC(=O)N1CCCN(C)CC1)c1ccc2c(c1)OCCO2` (stereo not drawn): -9.39%. The same measure for `Cc1nccn1[C@@H]1CC[C@@H](NC(=O)CCCn2cccn2)[C@H]1O`: 4.13%. The same measure for `CC(C)(C)CC1CCCN1Cc1nc(-c2ccco2)no1` (stereo not drawn): 76.2%. With `CCc1nccn1CCC(=O)N1C[C@@H]2CC[C@H]1CN(C(=O)N(C)C)C2`, the INHIBITION is 50.2%.

Regarding `OC1(CNc2cc(C(F)(F)F)nc3ccccc23)CCOCC1`, the INHIBITION is recorded as -32.3%. On to `Cc1ccnc(NCc2cn3nc(C)sc3n2)n1`, for which the INHIBITION was 65.2%. The same measure for `Cc1ccc(N2CCCC(NCC(=O)Nc3cc(C)nn3C)C2)nn1` (stereo not drawn): 21%.

Turning to `CN(C)C(=O)CN1CCC2(CCN(C(=O)N(C)C)CC2)C1=O`, the INHIBITION was found to be -19.6%. The figure for `Cc1ccc(S(=O)(=O)NC[C@H]2OC[C@@H](NCc3ccccn3)[C@@H]2O)cc1` is 38.9%; for `COc1cccc(-c2cc(C(=O)N3N=C(C)CC3(O)C(F)(F)F)[nH]n2)c1` (stereo not drawn) it is 38.3%; for `O=C(CSC1=NS(=O)(=O)c2cc(F)ccc2N1)Nc1cccc(Cl)c1` it is 16.6%. The same measure for `COCCNC(=O)[C@H]1C[C@@H]2CCN(Cc3ccoc3)C[C@H]2O1`: 30.1%; for `OCC(CO)Nc1nc(C(F)F)nc2ccccc12`: 51.9%; for `O=C(NC1CC1)C1CCCN(c2cccc(C(F)(F)F)n2)C1` (stereo not drawn): -28.8%.

With `CNC(=O)c1cccc(NC(=O)CN2CCCN(S(C)(=O)=O)CC2)c1`, the INHIBITION was -7.27%. With `Cc1noc(CN(C)Cc2cnc(N3CCOCC3)nc2)n1`, the INHIBITION was 20.1%. The figure for `c1cc(N2CCC3(COCc4cnc(NCC5CC5)nc43)C2)ncn1` (stereo not drawn) is 31.7%; for `Cc1nc(C2(O)CCCNCC2)sc1CCOc1ccc(F)cc1` (stereo not drawn) it is 47.2%; for `CN1CCN(c2ccc(C(=O)N3CCCC(c4ncc[nH]4)C3)cc2)CC1` (stereo not drawn) it is 3.3%. The same measure for `COc1ccc(NC(=O)NCC(O)c2ccccc2F)c(OC)c1` (stereo not drawn): 3.15%. The same measure for `Cc1ccc(N2CC[C@H]3CO[C@H](CN(C)Cc4ccco4)[C@H]3C2)nn1`: 53.4%.
